Results reported in the supplement of paper PMC7556523.
Unmarked numbers belong to inactive results.

The compounds below were run on Sporothrix brasiliensis CBS 133006 (assay: growth inhibition relative to untreated control; higher = more growth inhibition (more antifungal activity), active = 80 or more; extreme values may be limits of the assay). Details: 1 µM; 48 h.
Outline: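 Before testing, the reference isolates were kept in brain heart infusion broth with 2% glucose at 36°C for 7 days to give yeast-form cells. These cells, at 1 x 10^5 CFU/ml, received library compounds at a final 1 μM and were held 48 h at 35°C in 5% CO2. Growth was checked by eye under an inverted light microscope and quantified spectrophotometrically in quadruplicate, and the value is percent growth inhibition versus untreated cells.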
OC[C@H]1O[C@@H](n2c3ccc(Cl)cc3c3c(-c4cc5ccccc5o4)ncnc32)C(O)[C@H]1O (stereo not given in full) was tested, and the growth inhibition was 10.8%. Nc1nc2cc(-c3cncc(Oc4ccc(F)cc4)c3)ccc2[nH]1 gave a growth inhibition of 8.5%. Compound COc1ccc(C2CC(c3cccs3)=NN2C(=O)c2ccco2)cc1OC (stereo not given) has a growth inhibition of 0%. Compound O=C(Nc1ccnc(-c2cccnc2)n1)c1cc(C(F)(F)F)cc(C(F)(F)F)c1 has a growth inhibition of 2.5%. O=C(NCCc1c[nH]c2ccccc12)c1cc2ccccc2oc1=O showed a growth inhibition of 17.8%. CNc1snc(C)c1C(=O)NCCOc1ccc(OC)cc1 was tested, and the growth inhibition was 12.2%. In the case of CN1CCN(S(=O)(=O)c2ccc(-c3ccc4c(Nc5ccc6nn[nH]c6c5)ccnc4c3)cc2)CC1, the growth inhibition is reported as 4.25%. In the case of Cc1cc(NC(=O)c2ccc(Oc3ccc(Cl)cc3O)o2)no1, the growth inhibition is reported as 18.8%. With COc1cc(C2=NCCN2)cc2cc(-c3ccc(C4=NCCN4)cc3)oc12 the growth inhibition was 17%. Cc1cc2nc(NC(=O)C(C)(C)C)nc(Cl)c2n1Cc1ccc(Cl)cc1 showed a growth inhibition of 14.8%. With Cc1nn2c(O)c3c(nc2c1-c1ccc(F)cc1)CCCC3 the growth inhibition was 7%. Cc1nn2c(=O)c3c([nH]c2c1-c1ccc(Cl)cc1)CCCC3 was tested, and the growth inhibition was 12.8%. With COc1ccc(-c2cncc3ccc(C(=O)NCCCn4ccnc4)nc23)cc1 the growth inhibition was 16%. In the case of CC(=O)Nc1ccc(NC(=O)c2cc(-c3cc(Cl)ccc3O)n[nH]2)cc1, the growth inhibition is reported as 9.5%. In the case of CC(C)(C(=O)Nc1ccc(F)cc1)n1cc(-c2ccccc2F)cn1, the growth inhibition is reported as 0%.
